Compounds with a hit are over-represented: about 21% of the library has one in this group of screens.
CHX counter: Cycloheximide Counterscreen for Small Molecule Inhibitors of Shiga Toxin | cell reporter, cycloheximide protein synthesis inhibition counterscreen | max response, % | actives 12% (n = 300,000) | AID 2314, 2010; in the data active = max response mostly above about 13%, no sharp cut-off; inactive = mostly below about 14%; note: read at 38.3 µM for the half of the compounds with a filed dose; 0% is about no effect
Pf growth 96h: Primary qHTS for delayed death inhibitors of the malarial parasite plastid, 96 hour incubation. AID 504834, 2011. Potency, µM (doses to about 28.7 µM), for inactives: top-dose activity change, negative = inhibition, hits mostly inhibitors. P. falciparum luciferase reporter growth, 96 h. actives 6.9% (n = 320,000); note: potency is the fitted concentration of half-maximal effect; % is set by controls: 0 for no effect and ±100 for the full control effect
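P. falciparum expressing integrated firefly luciferase, in erythrocytes at 2% hematocrit, 0.05% parasitemia, incubated with compounds 96 h at 37 C, 5% CO2. Growth inhibition read as loss of luminescence; two-generation exposure targets delayed-death apicoplast inhibitors.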
Pf growth 48h: Primary qHTS for delayed death inhibitors of the malarial parasite plastid, 48 hour incubation | P. falciparum luciferase growth in erythrocytes, 48 h | Potency, µM (titrated, usually from 28.7 µM), without a hit: at the top dose activity change, negative = inhibition, actives largely listed as inhibitors | actives 5.9% (n = 310,000) | AID 504832, 2011; note: potency is the fitted concentration of half-maximal effect; % is set by controls: 0 for no effect and ±100 for the full control effect
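Firefly luciferase activity from engineered P. falciparum reports growth; inhibitors lower the luminescent signal. Cultures contained 2% hematocrit erythrocytes at 0.1% final parasitemia.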
Shiga toxin inh: A qHTS for Small Molecule Inhibitors of Shiga Toxin. Vero cells, Shiga toxin protein synthesis inhibition reporter. inhibition, % at 38.7 µM. actives 9.2% (n = 290,000). AID 2315, 2010; in the data active = inhibition mostly above about 28%, no sharp cut-off; inactive = mostly below about 43%; note: 0% is about no effect
* hit, by the source's call. Unless noted, calls come from the whole dose curve; as a rule, active = well fitted inhibition curve with a large enough effect; inconclusive = small, poorly fitted or top-dose-only effect, or another doubt; inactive = no such curve, though single readings can be large or run the other way.

CCN(CC)CCNc1cc(C)c(C#N)c2nc3ccccc3n12 was read as CHX counter -2, Pf growth 96h 29%, Pf growth 48h inconclusive and Shiga toxin inh -8.
For COc1cc(-c2nc(-c3ccccc3)c(-c3cccs3)[nH]2)cc(OC)c1OC the results were CHX counter -1, Pf growth 48h inconclusive and Shiga toxin inh -26.
For Cc1ccc(S(=O)(=O)NCc2ccc(C(=O)N3CCc4ccccc4C3)cc2)cc1 the results were CHX counter -2, Pf growth 96h 6.6µM*, Pf growth 48h inconclusive and Shiga toxin inh 8.
Cc1ccc(C)c(N2CC(C(=O)Nc3nccs3)CC2=O)c1 (stereo not drawn) was read as CHX counter -2, Pf growth 96h 11%, Pf growth 48h 10% and Shiga toxin inh -16.
COc1cccc(/C=C/C(=O)OCC(=O)Nc2cccc(S(=O)(=O)N(C)C)c2)c1 was read as CHX counter 15*, Pf growth 96h inconclusive, Pf growth 48h 3% and Shiga toxin inh 6.
`Cc1c(C)c2c(OCC(=O)N[C@@H](C)C(=O)O)cc3c(c2oc1=O)CCC(C)(C)O3` gave CHX counter -6, Pf growth 96h -12%, Pf growth 48h -7% and Shiga toxin inh -10.
Screening C#CCN(C(=O)CC1C(=O)NCCN1C/C=C/c1ccccc1)C1CCCCC1 (stereo not drawn) returned CHX counter 2, Pf growth 96h 4.7µM*, Pf growth 48h -3% and Shiga toxin inh -7.
CCc1ccccc1NC(=O)c1noc(C(C)C)c1[N+](=O)[O-] was read as CHX counter 5, Pf growth 96h -12%, Pf growth 48h 9% and Shiga toxin inh 21.
`CSc1nnc(SCC#N)s1` gave CHX counter -2, Pf growth 96h 40%, Pf growth 48h 33% and Shiga toxin inh -4.
`CN(C)S(=O)(=O)c1ccc2[nH]cc(/C=C/c3nc4ccccc4c(=O)n3-c3ccccc3)c2c1` gave CHX counter 6, Pf growth 96h inconclusive, Pf growth 48h 9.3µM* and Shiga toxin inh -13.
COc1ccc(/C=N/N=C(/N)N[N+](=O)[O-])c(OC)c1 was read as CHX counter 29*, Pf growth 96h 83%, Pf growth 48h 80% and Shiga toxin inh 29*.
Cc1cc(=O)oc2c(C)c3occc3cc12 was read as CHX counter -2, Pf growth 96h 65% and Pf growth 48h inconclusive.
`CCS(=O)(=O)c1nc2ccccc2n1Cc1ccccc1Cl` gave CHX counter 1, Pf growth 96h 10µM*, Pf growth 48h inconclusive and Shiga toxin inh 21.
`COc1ccc2[nH]c3c(N4CCC(O)(c5cccc(C(F)(F)F)c5)CC4)ncnc3c2c1` gave CHX counter -3, Pf growth 96h 2.3µM*, Pf growth 48h 15µM* and Shiga toxin inh -4.
COc1ccccc1CNC(=O)COC(=O)C1=COCCO1 was read as CHX counter -2, Pf growth 96h 5.2µM*, Pf growth 48h 4% and Shiga toxin inh -7.
For CS(=O)(=O)c1ccc2nc(NC(=O)CCN3C(=O)c4ccccc4C3=O)sc2c1 the results were CHX counter 11, Pf growth 96h 52%, Pf growth 48h -18% and Shiga toxin inh 9.
Cc1cc(N2CCOCC2)nc(-c2ccc([N+](=O)[O-])cc2)n1 was read as CHX counter 7, Pf growth 96h 82%, Pf growth 48h 15% and Shiga toxin inh -11.
O=[N+]([O-])c1cccc(OCc2cn3cccnc3n2)c1 was read as CHX counter 20*, Pf growth 96h inconclusive, Pf growth 48h 28% and Shiga toxin inh 14.
COc1ccccc1N/N=C(\C#N)C(=N)N1CCOCC1 was read as CHX counter 6, Pf growth 96h 68%, Pf growth 48h 12% and Shiga toxin inh 14.
O=C1CS/C(=N/N=C/c2ccncc2)N1 was read as CHX counter -2, Pf growth 96h 15µM*, Pf growth 48h inconclusive and Shiga toxin inh -1.
For Cc1noc(NS(=O)(=O)c2ccc(N/C=C\C(=O)c3cccc4ccccc34)cc2)c1C the results were CHX counter 12, Pf growth 96h inconclusive, Pf growth 48h 24% and Shiga toxin inh 40.
Screening Cc1ccc(N2C(=O)c3cccc4c(Oc5ccccc5[N+](=O)[O-])ccc(c34)C2=O)c(C)c1 returned CHX counter -2, Pf growth 96h -9%, Pf growth 48h 0% and Shiga toxin inh -7.
For C[C@@H](/C=C/c1ccc2ccccc2c1)C1COC(=O)C[C@H]1O (stereo partly drawn) the results were CHX counter 0 and Shiga toxin inh -2.
Screening CCOC(=O)C(=O)Nc1nc(-c2ccc3c(c2)CCN3C(=O)C2CC2)c(C)s1 returned CHX counter 20*, Pf growth 96h -25%, Pf growth 48h 5% and Shiga toxin inh 47.
Screening COc1cc2c(cc1OC)CN(Cc1cc(=O)oc3cc(C)c(Cl)cc13)CC2 returned CHX counter -3, Pf growth 96h inconclusive, Pf growth 48h 9.3µM* and Shiga toxin inh -2.
COc1ccc2nc3oc(C(=O)N4CCC(C(N)=O)CC4)cc3cc2c1 was read as CHX counter 11, Pf growth 96h -61%, Pf growth 48h 12µM* and Shiga toxin inh 33.
For O=C(O)CNC(=O)c1ccccc1I the results were CHX counter -5, Pf growth 96h 12%, Pf growth 48h 2% and Shiga toxin inh -10.
CC(C(=O)N(C)C1CCS(=O)(=O)C1)N1C(=O)/C(=C/c2ccc(F)cc2)SC1=S (stereo not drawn) was read as CHX counter 7, Pf growth 96h 12µM*, Pf growth 48h 13µM* and Shiga toxin inh 6.
For Cc1cc(C(=O)N/N=C/C=C/c2cccc([N+](=O)[O-])c2)n[nH]1 the results were CHX counter 7, Pf growth 96h 154%, Pf growth 48h -8% and Shiga toxin inh -10.
Screening COc1ccc(-c2nc(SC)n(C(=O)c3ccco3)n2)cc1 returned CHX counter 33*, Pf growth 96h -8%, Pf growth 48h 70% and Shiga toxin inh 59*.
Screening CCN(C(=O)COC(=O)CCn1c(C)csc1=O)c1c(N)n(Cc2ccccc2)c(=O)[nH]c1=O returned Pf growth 96h inconclusive and Pf growth 48h -14%.
`COc1cccc(C(=O)NCC(=O)N2CCC3(CC2)NCCc2[nH]cnc23)c1` gave CHX counter -1, Pf growth 96h 42%, Pf growth 48h 21% and Shiga toxin inh -4.
`CCOC(=O)/C=C/C(=O)OCC(=O)N1CCN(C(=O)c2ccco2)CC1` gave CHX counter 9.0*, Pf growth 96h 1%, Pf growth 48h 40% and Shiga toxin inh 27.
Screening CCOC(=O)c1c(C)[nH]c(C)c1S(=O)(=O)N1CCN(C(=O)c2ccco2)CC1 returned CHX counter -3, Pf growth 96h 18%, Pf growth 48h 6% and Shiga toxin inh 29.
For CCc1ccc(-c2nc(CS(=O)CC(=O)NCc3ccc4c(c3)OCO4)c(C)o2)cc1 (stereo not drawn) the results were CHX counter 2, Pf growth 96h inconclusive, Pf growth 48h 28% and Shiga toxin inh 2.
For Cc1c(C)c2c(OCC(=O)NCC(C)C)cc3c(c2oc1=O)CCC(C)(C)O3 the results were CHX counter -1, Pf growth 96h inconclusive, Pf growth 48h 8.3µM* and Shiga toxin inh -5.
`COc1cc2c(cc1NC(=O)CC1SC(N3CCCC3)=NC1=O)oc1ccccc12` (stereo not drawn) gave CHX counter -1, Pf growth 96h 1.2µM*, Pf growth 48h 6.6µM* and Shiga toxin inh 8.
